# Results: PubChem BioAssay AID587 (National Center for Advancing Translational Sciences (NCATS), 2007)
# Out of some 59,000 compounds screened, about 35 (0.06%) were called active. Inconclusive results (about 19%) are left out. Cut-off read from the data, not from the text of the source: active = max dye-equivalent concentration above about 10 nM; inconclusive = between about 1.1 nM and that limit; inactive = weaker than that. The list comes from a sample in which actives are over-represented; it also holds similar structures and randomly drawn compounds.
# Assay: qHTS Assay for Spectroscopic Profiling in Texas Red Spectral Region
# Conditions: Compound fluorescence, Texas Red channel, 547/618 nm; stronger effect = higher value
# From the text: NIH Molecular Libraries Screening Centers Network [MLSCN] NIH Chemical Genomics Center [NCGC] […] Occasionally, the artifactual effect may originate from the compound#s own spectral or other biophysical properties which generally tend to track its assay concentration. Pre-screening/profiling the library with respect to the compounds# spectral properties should help one exclude false positives early on. While the most informative fluorescent profiling data set is obtained by performing a full excitation and emission scan of each well by using a monochromator-based plate reader, such an approach is practical only on a very limited scale as scanning each well requires long time. An alternative approach, applied here, is to perform plate reader scans using selected excitation and emission wavelength pairs to generate a multidimensional relational database that correlates compound concentration and the respective relative fluorescence intensity at a given wavelength set. A standard curve of Texas Red (TR) present on each plate as six-point concentration series, was used to compute a normalized fluorescence response, termed dye-equivalent concentration, for each compound at each concentration.
# NCGC Assay Protocol Summary: Buffer: 100 mM Tris buffer, pH 8.0 Dye standard plate: The wells in columns 1 through 4 of a Kalypsys polypropylene 1536-well compound plate were filled with standard solutions of fluorophore corresponding to the spectral region of interest. Solutions of TR were placed in the following wells: U1, V1: 3 mM, U2, V2: 300 uM, U3, V3: 30 uM, U4, V4: zero (DMSO), W1, X1: 3 uM, W2, X2: 900 nM, W3, X3: 300 nM, W4, X4: zero (DMSO). Assay Steps: Six uL of buffer were dispensed to 1536-well Greiner black plates. Compounds and dye standards (23 nL) were transferred via Kalypsys PinTool. The plates were incubated for 15 min at room temperature, and then read on ViewLux (Perkin-Elmer) High-throughput CCD imager using 547 nm and 618 nm excitation and emission filter set. Keywords: NIH Roadmap, MLSCN, MLI, MLSMR, qHTS, NCGC, Texas Red, Fluorescent Profiling.
row,Structure (SMILES),max dye-equivalent concentration
1,Cc1c(C(=O)CN2CCOCC2)[nH]c2ccccc12,inactive
2,O=C(NCc1ccccn1)c1cc2ccccc2oc1=O,inactive
3,Cc1nc2nc(COc3ccccc3)[nH]n2c(=O)c1C,inactive
4,COc1ccccc1CNC(=O)CCCNS(=O)(=O)c1cccc2nsnc12,inactive
5,COCCn1c(=O)c(C)nc2cnc(N(C)C)nc21,inactive
6,CC(C)C1N=C2c3ccccc3N=C(SCC(=O)c3ccc(O)c(O)c3)N2C1=O (configuration not stated),inactive
7,CSc1ccc(-c2c(C#N)c(N)nc3c2c(C)nn3-c2ccccc2)cc1,inactive
8,O=C(OCC(O)C(O)COC(=O)c1ccccc1)c1ccccc1 (configuration not stated),inactive
9,c1ccc(-c2oc3ncnc(N4CCOCC4)c3c2-c2ccccc2)cc1,inactive
10,C[N+]1(CCNC(=O)/C=N/O)CCCCC1,inactive
11,O=c1c(CCc2ccccc2)nc2cnc(N3CCNCC3)nc2n1Cc1cccs1,inactive
12,CCNc1ncc2nc(CCc3ccccc3)c(=O)n(-c3ccc(OC)cc3)c2n1,inactive
13,Cc1cccc2cc(CN(Cc3nnnn3Cc3ccccc3)C3CCCC3)c(=O)[nH]c12,inactive
14,CN1CCc2c(sc3c2c(NCc2ccco2)nc2nnnn23)C1,inactive
15,Nc1nonc1-c1nc2ccccc2n1CCC(=O)O,inactive
16,CCOC(=O)c1cnc2sccn2c1=O,inactive
17,Oc1ccc2ccccc2c1C=NCc1c(O)ccc2ccccc12,inactive
18,CN(C)CCNC(=O)C(C(=O)c1ccccc1)n1ccccc1=O (configuration not stated),inactive
19,COC(=O)CNC(=O)c1ccc2c(c1)S(=O)(=O)c1ccccc1C2=O,inactive
20,CS(=O)(=O)NCc1ccc(C(=O)NCc2ccccc2)cc1,inactive
21,COc1c(F)c(F)c(-c2csc(N)n2)c(F)c1F,inactive
22,CS(=O)(=O)Nc1cccc(-c2cncnc2Nc2ccccc2)c1,inactive
23,CCCCCC(=O)Nc1ccc2oc(-c3ccncc3)nc2c1,inactive
24,CCc1cccc(C)c1NC(=O)CSc1nnc(-c2ccco2)n1N,inactive

row,Structure (SMILES),max dye-equivalent concentration
1,O=c1c(-c2cc(F)cc(F)c2)nc2cnc(Oc3ccccc3)nc2n1C[C@H]1CCCO1,inactive
2,Cc1nn(-c2ccccc2)c(CC(C)(C)C(=O)O)c1C(=O)O,inactive
3,Cc1nc2cnc(N3CCN(C)CC3)nc2n(CCC#N)c1=O,inactive
4,Cn1c(=O)c(CCc2ccccc2)nc2cnc(Nc3ccccc3)nc21,inactive
5,COc1ccc(OC)c(CN2C(=O)CCC2(C)C(=O)NC2CCCCCC2)c1 (configuration not stated),inactive
6,c1cncc(CNc2ccnc(-c3ccc4c(c3)OCO4)n2)c1,inactive
7,O=C(Cn1ccc(=O)[nH]c1=O)Nc1ccc(C(=O)O)c(O)c1,inactive
8,c1ccc2c(Nc3ccncc3)nc(-c3ccc4c(c3)OCO4)nc2c1,inactive
9,N#Cc1cccc(-c2nc3cnc(N4CCNCC4)nc3n(C3CC3)c2=O)c1,inactive
10,COc1ccc(OCc2cccc(C(=O)N3CCCC3)c2)cc1,inactive
11,CCOc1ccc(-c2nnn(CC(=O)N3CCN(c4ccc(OC)cc4)CC3)n2)cc1OCC,inactive
12,COc1cccc(-c2cc(NCCc3c[nH]c4ccc(OC)cc34)ncn2)c1,inactive
13,O=C1CC2(CCCCC2)Oc2ccc(OCC(=O)N3CCOCC3)cc21,inactive
14,COc1ccc(NS(=O)(=O)c2ccc(NC(=O)C(C)(C(F)(F)F)C(F)(F)F)cc2)nn1,inactive
15,Cn1cccc1C(=O)NC(=O)COC(=O)Cc1coc2ccc3ccccc3c12,inactive
16,CCOC(=O)c1[nH]c2ccc(C)cc2c1N=C(C)N(C)C,inactive
17,COc1ccc(-c2ccnc(SCC(=O)N3CCOCC3)n2)cc1,inactive
18,O=c1c(-c2ccc(F)cc2)nc2cnc(N3CCNCC3)nc2n1Cc1cccs1,inactive
19,CCCC(=O)N1c2ccc(-c3csc(N)n3)cc2CC1C (configuration not stated),inactive
20,CC1Cc2cc(/C(O)=C3\C(=O)C(=O)N(CCN4CCOCC4)C3c3ccccc3F)ccc2O1 (configuration not stated),inactive
21,O=C(CN(c1ccc2c(c1)OCCO2)S(=O)(=O)c1ccccc1)Nc1ccc2c(c1)OCO2,inactive
22,N#Cc1ccccc1-c1ccc2ncnc(NCc3cccnc3)c2c1,inactive
23,Cc1cc(N2CCCCC2)nc2ccc(Cc3ccc4nc(N5CCCCC5)cc(C)c4c3)cc12,inactive
24,COc1ncc2nc(-c3ccc(Cl)cc3)c(=O)n(-c3ccccc3)c2n1,inactive

row,Structure (SMILES),max dye-equivalent concentration
1,N#Cc1ccc(OCCN2C(=O)NC3(CCSC3)C2=O)cc1 (configuration not stated),inactive
2,CC(C)C(NC(=O)c1cccc(S(=O)(=O)N2CCOCC2)c1)C(=O)NCCc1ccccn1 (configuration not stated),inactive
3,Cc1cc(N2CCCC2)n2nc(C)c(-c3ccccc3)c2n1,inactive
4,Cc1nc(NCCN)c(C#N)c2c1COC(C)(C)C2,inactive
5,CN(C)/C=C1/Nc2ccccc2C1=O,inactive
6,COc1ccc(C(C)=O)cc1COC(=O)Cn1cnc2ccccc2c1=O,inactive
7,Cc1c(C)c2c(c(C)c1O)CC[C@@](C)(CN1CCN(c3cc(N4CCCC4)nc(N4CCCC4)n3)CC1)O2,inactive
8,CC(C)C(C(=O)NC1CCCCC1)N(CC1CCCO1)C(=O)CNS(=O)(=O)c1ccc(F)cc1 (configuration not stated),inactive
9,COc1ccc(C(=O)N(CCN2CCOCC2)CC(=O)NC2CCCC2)cc1OC,inactive
10,CN(c1ccccc1)c1ccc(/C=c2\s/c(=C(/C#N)C(=O)C(C)(C)C)n(Cc3ccco3)c2=O)cc1,54 nM (active)
11,Cc1cc(N2C(=O)C(=O)/C(=C(/O)c3ccc(Cl)cc3)C2c2cccc(Br)c2)no1 (configuration not stated),inactive
12,CCOC(=O)CSc1nc2sc3c(c2c(=O)[nH]1)CC(C)(C)OC3,inactive
13,COCCn1c(=O)c(-c2cccs2)nc2cncnc21,inactive
14,Cc1cc(C)n(-c2ccc(Cl)c(C(=O)O)n2)n1,inactive
15,Cc1ccc2nc(-c3ccc(SCC(=O)Nc4cc(C)on4)nc3)[nH]c2c1,inactive
16,O=C(O)C1CCCCC1C(=O)Nc1ccc(Cl)cc1 (configuration not stated),inactive
17,COc1ccc(-c2c3c(=O)n(C)c(=O)n(C)c3cn2NC(C)=O)cc1,inactive
18,CCOC(=O)N1CCC(Nc2c(NCCCN3CCN(c4ccc(OC)cc4)CC3)c(=O)c2=O)CC1,inactive
19,Cc1noc(C)c1-c1nc(Nc2ccccc2)c2ccccc2n1,inactive
20,COc1ccc(-c2nc3cnc(Oc4ccccc4)nc3n(Cc3cccs3)c2=O)cc1,inactive
21,COc1ccc2nccc(C(=O)O)c2c1,inactive
22,Cc1nc(NCc2ccccc2)c(C(N)=O)c2c1COC(C)(C)C2,inactive
23,Cc1nc2cnc(N3CCNCC3)nc2n(Cc2ccc(F)cc2)c1=O,inactive
24,COC(=O)CN(c1nc(C)c(Cl)c(OC)n1)S(=O)(=O)c1ccc(C)cc1,inactive
